High-throughput results deposited in PubChem by National Center for Advancing Translational Sciences (NCATS).
The list is not random: actives were taken first. Their share in the collection is about 2.9%.
KDM5B inh = Primary screen for KDM5B Histone Demethylases FDH-coupled qHTS; Lysine-specific demethylase 5B (Homo sapiens), Q9UGL1; KDM5B demethylase, FDH-coupled NADH fluorescence (FDH is formaldehyde dehydrogenase); Potency, µM (top dose mostly 57.7 µM), usual class: inhibitors; 220,000 compounds, 2.6% hits; AID 1347165, 2019; further: potency means the concentration at half of the fitted maximal effect; 0% is about no effect; nearly all actives have a fitted effect of over 70% in size
Target sequence (Q9UGL1 whole entry, looked up): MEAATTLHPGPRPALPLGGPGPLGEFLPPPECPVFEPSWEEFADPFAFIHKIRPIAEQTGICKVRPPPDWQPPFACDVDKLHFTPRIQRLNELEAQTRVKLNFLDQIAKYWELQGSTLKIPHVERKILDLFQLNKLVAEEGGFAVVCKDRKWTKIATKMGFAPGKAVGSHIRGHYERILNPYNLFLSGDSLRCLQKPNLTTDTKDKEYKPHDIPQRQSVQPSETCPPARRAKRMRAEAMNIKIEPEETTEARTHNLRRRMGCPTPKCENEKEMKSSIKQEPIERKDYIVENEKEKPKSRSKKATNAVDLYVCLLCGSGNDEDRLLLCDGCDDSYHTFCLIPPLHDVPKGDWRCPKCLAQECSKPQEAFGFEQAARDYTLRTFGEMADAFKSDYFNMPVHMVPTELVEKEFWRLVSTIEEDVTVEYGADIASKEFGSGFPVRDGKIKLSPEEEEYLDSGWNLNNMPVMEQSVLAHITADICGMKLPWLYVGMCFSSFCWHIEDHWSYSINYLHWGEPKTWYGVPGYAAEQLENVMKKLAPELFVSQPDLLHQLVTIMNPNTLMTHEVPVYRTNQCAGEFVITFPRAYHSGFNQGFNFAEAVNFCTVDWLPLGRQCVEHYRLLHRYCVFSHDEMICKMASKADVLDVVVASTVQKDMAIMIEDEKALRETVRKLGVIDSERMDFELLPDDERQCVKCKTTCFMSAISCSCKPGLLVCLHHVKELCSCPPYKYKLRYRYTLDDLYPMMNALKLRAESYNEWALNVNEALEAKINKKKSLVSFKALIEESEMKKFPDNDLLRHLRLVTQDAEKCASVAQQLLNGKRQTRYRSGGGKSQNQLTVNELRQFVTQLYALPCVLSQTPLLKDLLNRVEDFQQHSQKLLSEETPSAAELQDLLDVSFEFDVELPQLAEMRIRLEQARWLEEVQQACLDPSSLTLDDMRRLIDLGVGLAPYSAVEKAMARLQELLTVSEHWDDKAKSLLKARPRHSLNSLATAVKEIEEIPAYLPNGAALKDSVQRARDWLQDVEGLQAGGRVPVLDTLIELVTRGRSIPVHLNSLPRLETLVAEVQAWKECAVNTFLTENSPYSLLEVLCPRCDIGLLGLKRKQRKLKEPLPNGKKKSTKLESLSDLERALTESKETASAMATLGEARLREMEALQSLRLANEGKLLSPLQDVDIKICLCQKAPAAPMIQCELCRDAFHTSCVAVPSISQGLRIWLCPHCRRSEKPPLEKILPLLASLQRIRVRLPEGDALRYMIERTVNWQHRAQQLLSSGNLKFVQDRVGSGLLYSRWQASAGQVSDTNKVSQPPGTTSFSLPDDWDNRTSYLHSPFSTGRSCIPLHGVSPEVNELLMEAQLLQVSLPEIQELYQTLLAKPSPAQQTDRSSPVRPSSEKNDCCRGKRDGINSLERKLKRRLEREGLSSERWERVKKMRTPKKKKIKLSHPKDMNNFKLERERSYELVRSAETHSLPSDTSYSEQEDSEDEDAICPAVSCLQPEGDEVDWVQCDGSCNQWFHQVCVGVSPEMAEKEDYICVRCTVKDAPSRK
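Inhibition is measured as reduced NADH fluorescence generation from FDH coupling to formaldehyde release. Truncated KDM5BΔAP at 200 nM final acts on H3K4me3 peptide (12.5 µM in substrate mix) in pH 7.5 HEPES buffer with Tween-20, 30 min, room temperature.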
IP6K1 inh = Primary qHTS assay for small molecule inhibitors of Inositol hexaphosphate kinase 1 (IP6K1) | Inositol hexakisphosphate kinase 1 (Homo sapiens), Q92551 | IP6K1 kinase, ADP-Glo luminescence, 2 h; active compounds read low | activity change, % (series mostly up to about 58 µM) | 140,000 compounds, 0.81% hits; in the data active means activity change below about -25%; further: on the % scale 0 is the no-effect control and ±100 the full control effect
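ADP-Glo luminescence measures ADP made by human IP6K1 during a 2 h RT reaction with ATP/IP6 (mix at 1.3 mM/130 uM); top library doses 57.5 and 19.1 uM final.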
SNCA viab count = GF-AFC viability counterscreen for inhibitors of alpha-synuclein gene (SNCA) expression; HEK-293-SNCA-luc viability, GF-AFC fluorescence, 24 h; Potency, µM (top dose mostly 57.1 µM), without a hit: at the top dose activity change, negative = cytotoxicity, hits mostly cytotoxic; 150,000 compounds, 0.12% hits;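 further: potency means the concentration at half of the fitted maximal effect; 0% = DMSO-treated cells and -100% = medium-only wells without cells; nearly all actives have a fitted effect of over 30% in size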
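Cytotoxicity counterscreen: after 24 h compound treatment of genome-edited SNCA-luciferase HEK-293 cells, live-cell protease substrate GF-AFC read by fluorescence after 30 min; activity scaled between DMSO (0%) and medium-only (-100%), curves Hill-fitted.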
SNCA expr inh = Primary qHTS assay for inhibitors of alpha-synuclein gene (SNCA) expression; HEK-293 SNCA-luciferase knock-in, luminescence, 24 h; Potency, µM (series often up to 57.2 µM), without a hit: at the top dose activity change, negative = inhibition, actives largely listed as inhibitors; 140,000 compounds, 0.17% hits; AID 1671194, 2021;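 further: potency means the concentration at half of the fitted maximal effect; plate controls were DMSO cells for no effect and cell-free wells for full effect; nearly all actives have a fitted effect of over 45% in size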
IP6K1 conf = Confirmatory qHTS assay for small molecule inhibitors of Inositol hexaphosphate kinase 1 (IP6K1); shares compounds with IP6K1 inh; recombinant IP6K1 kinase, ADP-Glo luminescence, 2 h; Potency, µM (titrated, usually from 49 µM), for inactives: top-dose activity change, negative = inhibition, hits mostly inhibitors; 1,200 compounds, 13% hits; AID 1645852, 2021; further: potency means the concentration at half of the fitted maximal effect; on the % scale 0 is the no-effect control and ±100 the full control effect; nearly all actives have a fitted effect of over 65% in size
* hit, by the source's call; i = inactive; u = inconclusive; x = no result shown; ! = not active in a repeat; [ ] = remark or other dose. Unless noted, the call rests on the fitted dose curve; in most records, active means well fitted curve in the direction sought with a large enough effect; inconclusive means small, poorly fitted or top-dose-only effect, or another doubt; inactive means no such curve, though single readings can be large; an effect the other way counts as inactive or inconclusive.

SMILES | KDM5B inh | IP6K1 inh | SNCA viab count | SNCA expr inh | IP6K1 conf
CN1CCN(C(=O)Nc2cccc(Cl)c2)c2cccnc21 | u | -32* | -1% | 2% | -9%
Cc1ccc(NC(=O)c2sc3nc(-c4ccc(F)cc4)cn3c2C)cc1Cl | i | x | x | x | x
CNc1nc(N2C[C@H]3CN(CCO)C[C@@]3(C(=O)O)C2)nc2c1CCC2 | u | 2 | 3% | -10% | x
COc1ccc(CNC(=O)Cn2c(C)cc3nc4n(c(=O)c32)CCCCC4)cc1 | i | -11 | -9% | 17% | x
CCN(c1ccccc1)c1nnc(NC(=O)Nc2cccc(Cl)c2C)s1 | i | -102* | 3% | -12% | -22%
COc1ccc(C(=O)N2CCC(n3c(C)cnc3-c3ccccc3)CC2)c(OC)c1 | i | 10 | u | 38% | x
CCC(Cn1cnc(-c2ccccc2)c1-c1ccc(C#N)cc1)N1CCN(C)CC1 (stereo not drawn) | u | 7 | -20% | -12% | x
CCOc1ccc2oc(=O)cc(CN3CCN(C(=O)c4cccc(Cl)c4)CC3)c2c1 | u | -29* | -8% | u | 19%
CCN(C(=O)C(NS(=O)(=O)c1cccc2nsnc12)c1ccccc1)c1ccccc1 (stereo not drawn) | i | -28* | 4% | -18% | -12%
C=CCN(Cc1nc(-c2ccccc2)no1)Cc1nccn1C | i | -38* | -6% | 70% | -12%
Cc1[nH]c(/C=C2\C(=O)Nc3ccc(F)cc32)c(C)c1C(=O)NCCN1CCCC1 | x | -5 | -11% | x | 2%[18.9 µM]
COc1ccc(NC(=O)C2CCC(CNS(=O)(=O)c3csc(C(N)=O)c3)CC2)cc1 (stereo not drawn) | i | -39* | 8% | -17% | u
O=C(NCc1ccco1)[C@@H]1Cc2nc[nH]c2CN1Cc1cccnc1 | u | 2 | 7%[87.6 µM] | -6%[87.6 µM] | x
CCN(CC)S(=O)(=O)c1ccc2c(c1)N(CC(=O)N1CCN(c3cccc(C(F)(F)F)c3)CC1)C(=O)CO2 | i | -25* | -19% | -12% | -2%
CCCCC(=O)Nc1ccccc1C(=O)OCc1cc(=O)n2nc(C3CCCCC3)sc2n1 | u | -28* | -20% | -1% | -15%
CC(C)[C@H](CO)Nc1nc(Nc2ccc(C(=O)O)c(Cl)c2)c2ncn(C(C)C)c2n1 | x | -14 | 25%[23.9 µM] | u | -6%[18.9 µM]
Cc1nn(-c2ccccc2)c(OC(=O)c2ccc(Br)cc2)c1S(=O)(=O)c1ccccc1 | u | -32* | 7% | -23% | 28%
COC(=O)CNC(=O)N1CC(c2nnc(-c3ccncc3)o2)C2(CCOCC2)C1 (stereo not drawn) | i | 18 | -4% | u | x
N#Cc1c2n(c(=O)n(CCOc3ccc(Cl)cc3)c1=O)CCC2 | i | x | x | x | x
Cc1ccc(C(=O)Nc2nc3nc(C)cc(=O)n3[nH]2)cc1 | i | -27* | 0% | 18% | -18%
COc1cc(F)ccc1-c1cc(C(=O)NCc2c(C)cc(C)[nH]c2=O)c2c(c1)N(C(C)C)CCO2 | 32µM* | -27* | -16% | -30% | -5%
CC(C)CC(=O)OC[C@H]1O[C@@](COC(=O)CC(C)C)(O[C@H]2O[C@H](CO)[C@@H](O)[C@H](O)[C@H]2OC(=O)CC(C)C)[C@@H](OC(=O)CC(C)C)[C@@H]1O | x | -1 | -13%[23.9 µM] | x | x
O=Cc1cccc(-c2cccc(C(F)(F)F)c2)c1 | i | -36* | -2%[87.6 µM] | 2%[87.6 µM] | u
CC(C)Nc1nc(C(=O)Nc2ccc(O)cc2)cs1 | i | x | x | x | x
CCN(CC(=O)NC)S(=O)(=O)N1CCCCCC1 | i | x | x | x | x
SMILES | KDM5B inh | IP6K1 inh | SNCA viab count | SNCA expr inh | IP6K1 conf
O=C(NCCN1CCOCC1)[C@H]1C[C@@H](O)[C@H](O)[C@@H]2N=C(Nc3ccc(-n4cccn4)cc3)S[C@@H]21 | i | -12 | 0% | 20% | x
CC1(COCC2CC2)COc2ccc(C(=O)Nc3ccc(Cl)cc3)cc2N1 (stereo not drawn) | u | 4 | -26%[87.6 µM] | 19%[87.6 µM] | x
O=C(Nc1cccc(-c2ccc(N3CCOCC3)nn2)c1)Nc1ccccc1F | u | -32* | -22% | -1% | u
CCOc1ccc(CNC(=O)C(C)n2ncn3cccc3c2=O)cc1 (stereo not drawn) | i | -27* | 5% | -11% | -11%
COc1ccc(NC(=O)CN2CCN(S(=O)(=O)c3ccc(Br)cc3)CC2)cc1 | i | -30* | 0% | 14% | -15%
Cc1ccc(-c2ccc3nnc(CNC(=O)Cc4ccc(Cl)cc4)n3n2)cc1 | u | -16 | -21% | u | x
Cc1[nH]c(C=C2C(=O)Nc3ccc(S(=O)(=O)Cc4c(Cl)cccc4Cl)cc32)c(C)c1C(=O)N1CCC[C@H]1CN1CCCC1 | x | x | -17% | u | -11%
COc1cccc(C(=O)N2CCCC(N3C(=O)c4c(c(C)nn4-c4ccccc4)C3C(C)C)C2)c1 (stereo not drawn) | x | 6 | x | x | x
CCCS(=O)(=O)Nc1ccc(F)c(C(=O)c2c[nH]c3ncc(Cl)cc23)c1F | x | -31* | u | 12µM* | u
Cc1cc(C(F)(F)F)nn1CC(=O)NCC1Cn2cccc2CN1Cc1ccccc1 (stereo not drawn) | u | 10 | 3% | 4% | x
COc1cc(F)c(F)c(Nc2ccc(I)cc2F)c1NS(=O)(=O)C1(C[C@H](O)CO)CC1 | x | -6 | -20% | -16% | -15%
CN(C)Cc1ccccc1CNC(=O)CCc1nc2ccccc2s1 | i | x | x | x | x
COc1ccc(-c2cc(C(=O)Oc3cccc(C)c3)c3cc(C)ccc3n2)cc1 | u | -30* | 11% | -5% | -15%
O=C(c1ccccn1)N1CC(n2cc(COCc3ccccc3)nn2)C1 | x | 13 | -1% | 5% | x
Cc1cc(C)cc(NS(=O)(=O)c2ccc3[nH]cc(C(=O)N(C)Cc4ccccc4)c(=O)c3c2)c1 | u | -26* | -10% | u | -2%
Cc1nn(S(=O)(=O)c2ccc(Cl)cc2)c(C)c1S(=O)(=O)N1CCCCCC1 | u | -10 | 15% | -1% | x
CCOCCNc1ncnc2c1CN(C1CCCNCC1)C(=O)CN2C (stereo not drawn) | u | -28* | 5% | 13% | -9%
NC(=O)CCNc1ccccc1Cl | i | x | x | x | x
CCc1ccc(-n2c(=O)c3c4c(sc3n(Cc3ccc(F)cc3)c2=O)CCCC4)cc1 | i | -28* | 21% | -6% | -2%
C/C=C(\C)C(=O)O[C@H]1[C@@H](O[C@]2(COC(=O)CC(C)C)O[C@H](COC(=O)C(C)C)[C@@H](OC(C)=O)[C@@H]2O)O[C@H](COC(C)=O)[C@@H](O)[C@@H]1O | x | -38* | -3%[23.9 µM] | x | u
Cc1cccc(-c2cnc3[nH]cc(CC(N)=O)c3c2)c1 | 32µM* | -32* | 3%[87.6 µM] | 3%[87.6 µM] | u
c1cnc2nc(-c3c[nH]c4ncccc34)[nH]c2c1 | u | -44*! | -29%[87.6 µM] | 55%[87.6 µM] | u
N#Cc1ccccc1OCC(=O)NC1(C#N)CCCC1 | i | x | x | x | x
O=Cc1cccc(-c2ccccc2F)c1 | i | -29* | 8%[87.6 µM] | 22%[87.6 µM] | u
O=C(NC[C@H](O)CO)c1ccncc1Nc1ccc(I)cc1F | x | x | -13% | 30% | -2%
Cc1cc(C)c(CNC(=O)c2cc(-c3cccnc3)cc3c2OCCN3C)c(=O)[nH]1 | u | -28* | -12%[87.6 µM] | 17%[87.6 µM] | -30%
